# Rows were chosen to be rich in hits. Some 1.8% of all compounds tested hit in one or more screens of this group.
# TRPML1 agonist: agonists of human TRPML1 channel. Q9GZU1. actives 0.12% (n = 410,000). AID 624414. TRPML1-expressing cells, Ca2+ dye fluorescence, FDSS. activation, % (concentration not given with the values); in the data active means activation above about 50%; inconclusive means mostly about 30% to 49%; further: 0% is about no effect
# Target sequence (Q9GZU1 whole entry, looked up): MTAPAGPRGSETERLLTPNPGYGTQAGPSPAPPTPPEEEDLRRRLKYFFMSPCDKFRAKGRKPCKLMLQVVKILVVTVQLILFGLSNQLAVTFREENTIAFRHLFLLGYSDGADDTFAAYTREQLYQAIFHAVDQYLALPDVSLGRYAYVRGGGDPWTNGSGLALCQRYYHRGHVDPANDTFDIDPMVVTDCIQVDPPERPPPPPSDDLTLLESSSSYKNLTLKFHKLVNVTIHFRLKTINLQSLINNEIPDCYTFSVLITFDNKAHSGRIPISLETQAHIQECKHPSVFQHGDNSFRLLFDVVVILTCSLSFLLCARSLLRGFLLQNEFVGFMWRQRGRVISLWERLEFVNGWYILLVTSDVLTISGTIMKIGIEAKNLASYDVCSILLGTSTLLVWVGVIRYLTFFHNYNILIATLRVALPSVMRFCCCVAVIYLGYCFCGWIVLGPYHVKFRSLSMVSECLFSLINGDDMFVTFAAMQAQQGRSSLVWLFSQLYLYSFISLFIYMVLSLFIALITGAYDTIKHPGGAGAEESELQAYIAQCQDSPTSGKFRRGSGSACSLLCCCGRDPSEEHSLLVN
#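 In this qHTS format, compounds were pin-transferred onto Ca8-dye-loaded TRPML1-DL cells induced with Tet overnight, and intracellular Ca2+ fluorescence was recorded kinetically for 110 s after a 10 s baseline. A subsequent 4uM final 54-4 (EC80) addition followed by a second 110 s read served as the antagonist phase.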
# GLP1R ag: GLP-1 receptor (human) agonism | P43220 | HEK293 GLP-1R CRE-luciferase, luminescence, 4-6 h; cells express a hypersensitive GLP-1R form | Potency, µM (top dose mostly 45.6 µM), for inactives: top-dose activation, hits mostly activators | actives 0.007% (n = 380,000); further: potency means the concentration at half of the fitted maximal effect; % of control where 0% means no effect
# GLP-1R inv ag: acts as inverse agonist at human GLP-1 receptor; Potency, µM (highest dose often 38.3 µM), for the others: at the top dose activity change, negative = inhibition, hits mostly inhibitors; P43220; actives 1.6% (n = 410,000); HEK293 GLP-1R CRE-luciferase, luminescence, 24 h; GLP-1R form is constitutively active; further: potency means the concentration at half of the fitted maximal effect; on the % scale 0 is the no-effect control and ±100 the full control effect; nearly all actives have a fitted effect of over 55% in size
#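 Seeding at 200 cells/uL, 12 h culture, 24 hr compound treatment, then luciferase reagent and a luminescence read; cells are HEK293 stably expressing a constitutively active GLP-1R plus cAMP-responsive luciferase.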
# TRPML1 blocker: blocks the human TRPML1 channel. Q9GZU1. TRPML1-inducible cells, Ca2+ dye fluorescence, FDSS; hits give low values; inhibition of EC80 agonist-evoked calcium signal. activity change, negative = inhibition, % (test concentration not listed). actives 0.02% (n = 390,000); in the data active means activity change below about -50%; inconclusive means between about -30% and that limit;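 further: stimulus is agonist 54-4 at its EC80 concentration; on the % scale 0 is the no-effect control and ±100 the full control effect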
#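 Calcium fluorescence in TRPML1-DL cells induced overnight with Tet: a 110 s read after compound pin addition, then a 110 s antagonist read after challenge with 54-4 at 4 uM final (EC80).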
# GLP1R cytotox: cytotoxicity counter-screen for GLP-1 receptor inverse agonists; actives 0.13% (n = 410,000); HEK293 cAMP-luciferase reporter cells, luminescence, 24 h; Potency, µM (series often up to 38.3 µM), for the others: at the top dose activity change, negative = inhibition, hits mostly inhibitors;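 further: loss of luciferase light is scored as toxicity; potency means the concentration at half of the fitted maximal effect; on the % scale 0 is the no-effect control and ±100 the full control effect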
#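 Compound-treated cells are incubated 24 hr at 37 deg C under 5% CO2 after a 12 hour attachment period, then luciferase detection reagent is added and luminescence is measured following 12 min at room temperature; lowered signal indicates toxicity.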
# Active calls of the source: *; i = inactive; u = inconclusive; x = no result given. Unless noted, the call rests on the fitted dose curve; in most records, active means well fitted curve in the direction sought with a large enough effect; inconclusive means small, poorly fitted or top-dose-only effect, or another doubt; inactive means no such curve, though single readings can be large; an effect the other way counts as inactive or inconclusive.
SMILES,TRPML1 agonist,GLP1R ag,GLP-1R inv ag,TRPML1 blocker,GLP1R cytotox
Cc1ccc(C)c(CN2C(=O)C3(c4ccccc42)N(c2ccc(Cl)cc2)C(=O)CS3(=O)=O)c1 (configuration not stated),0,7%,6%,56,10%
CCOC(=O)C1CCC(CN(Cc2ccc(OC)cc2)S(=O)(=O)c2ccc(F)c(C(=O)Nc3c(C)cccc3C)c2)CC1 (configuration not stated),1,x,2µM*,-9,-1%
CCC(/C=C1\Sc2ccc(OC)cc2N1CC)=C\c1sc2ccc(OC)cc2[n+]1CCCS(=O)(=O)[O-],2,-6%,-29%,-16,-31%
COc1cccc(-c2nnc(SCC(=O)N3CCOCC3)o2)c1,0,-4%,1%,12,-3%
Cc1ccccc1NC(=O)CCn1nc(-c2ccccc2)c2ccccc2c1=O,0,x,-1%,14,5%
S=C1SCN(Cc2ccccc2)CN1Cc1ccccc1,4,25%,u,-1,u
CCN(CC)/[N+]([O-])=N/OCOC(=O)C(C)c1ccc2cc(OC(C)=O)ccc2c1 (configuration not stated),2,x,x,30,x
Cc1cc(/C=C/c2nc3ccccc3s2)ccc1N(C)C,1,x,x,x,x
O=C(Nc1ccccc1)NC1CC2CCC(C1)N2Cc1nnnn1Cc1ccc2c(c1)OCO2 (configuration not stated),0,0%,0%,1,-13%
CNc1ccc(/C=C/c2ccccc2)cc1,-1,x,x,x,x
Cc1ccc(C(c2sc3nc(C)nn3c2O)N2CCN(c3ccccc3F)CC2)cc1 (configuration not stated),1,-7%,8.9µM*,-9,-16%
CC1C/C(=C/c2cccn2C)C(=O)/C(=C/c2cccn2C)C1 (configuration not stated),28,5%,13µM*,-14,93%
O=C(NCCC1=CCCCC1)c1ccc(Cl)c(S(=O)(=O)N2CCOCC2)c1,0,15%,-1%,10,6%
COc1ccc(CCNC(=O)Cn2cc(S(=O)(=O)Cc3ccccc3Cl)c3ccccc32)cc1OC,0,x,-16%,30,-3%
CCOC(=O)C(C#N)c1ccccn1 (configuration not stated),0,-3%,9%,-14,10%
O=C(Nc1ccncc1)Nc1cccc(C(F)(F)F)c1,0,-3%,10µM*,-13,-16%
Cc1c(C(=O)NC(C)c2ccccc2)sc2ncnc(N(C)C3CCCCC3)c12 (configuration not stated),2,x,11µM*,1,7%
O=C(COc1ccccc1C(=O)Nc1ccccc1)NC1CCCCC1,4,x,x,x,x
CC(=O)Oc1ccc(Cl)cc1CN(C(C)=O)C1CCCCC1,1,6%,8.9µM*,-7,-8%
COc1ccc(CN2CCN(C(c3ccc(F)cc3)c3ccc(F)cc3)CC2)c(OC)c1OC,0,-5%,10µM*,2,u
Cc1ccc(C)c(SCC(=O)NCC(c2ccco2)N2CCCCC2)c1 (configuration not stated),0,-3%,11µM*,25,4%
CCOc1ccccc1NC(=O)N1CCc2c(sc3c2CCCC3)C1c1ccccc1 (configuration not stated),2,x,u,20,9%
Nc1ncnc2c1nc(Cl)n2[C@@H]1O[C@H](CO)[C@@H](O)[C@@H]1O,0,x,x,x,x
Cc1cccc(NS(=O)(=O)c2ccc3[nH]c4c(c3c2)CCCCCC4)c1,0,x,8.9µM*,20,u
Cc1ncoc1C(=O)N1CCCC(C(=O)Nc2cccc(-c3ccc(F)cc3)c2)C1 (configuration not stated),53*,11%,u,-8,-25%
CC(Nc1nc(-c2ccc(F)cc2)cs1)c1nc2cc(C(F)(F)F)ccc2n1CCOCCO (configuration not stated),0,-5%,-3%,-4,8%
CCn1ccc2cc(S(=O)(=O)N3CCCN(C(=O)Nc4ccccc4F)CC3)ccc21,3,4%,11%,-2,-2%
CN(Cc1ccccc1)S(=O)(=O)c1ccc(NC(=S)NC(=O)C2CCCCC2)cc1,0,3%,2.5µM*,-19,5%
Fc1ccc(-c2csc3ncnc(N4CCN(c5ccccc5)CC4)c23)cc1,0,13%,13µM*,2,2%

# From PubChem BioAssay
